# Test results reported in PubChem BioAssay AID1851 (National Center for Advancing Translational Sciences (NCATS), 2009).
# “And” between values parts separate entries of the source, which are not always exact repeats. Identical values can stand only once. The whole screen tested about 16,000 compounds, of which about 2,600 (16%) were called active. Not shown: some 20% with an inconclusive outcome. A selection follows. Unmarked numbers belong to inactive results. Calls come from the whole dose curve; as a rule, active = well fitted curve in the direction sought with a large enough effect; inconclusive = small, poorly fitted or top-dose-only effect, or effect the other way; inactive = no such curve, though single readings can be large or run the other way.
# Biological target: Cytochrome P450 2D6 (Homo sapiens) (UniProt P10635)
# Sequence (P10635 whole entry, looked up): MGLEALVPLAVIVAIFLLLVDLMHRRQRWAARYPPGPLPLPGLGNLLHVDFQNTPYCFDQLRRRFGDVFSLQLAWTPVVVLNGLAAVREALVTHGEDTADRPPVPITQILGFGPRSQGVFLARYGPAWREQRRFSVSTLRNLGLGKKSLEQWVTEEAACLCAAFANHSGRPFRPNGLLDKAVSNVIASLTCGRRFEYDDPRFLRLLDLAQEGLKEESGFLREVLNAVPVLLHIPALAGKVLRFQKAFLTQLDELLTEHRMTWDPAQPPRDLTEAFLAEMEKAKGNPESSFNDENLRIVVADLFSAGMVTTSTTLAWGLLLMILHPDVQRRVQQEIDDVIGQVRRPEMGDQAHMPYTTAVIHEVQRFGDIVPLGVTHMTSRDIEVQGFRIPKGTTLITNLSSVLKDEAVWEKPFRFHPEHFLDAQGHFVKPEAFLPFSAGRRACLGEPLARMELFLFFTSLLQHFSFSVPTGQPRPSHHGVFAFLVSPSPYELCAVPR
# Test: Cytochrome panel assay with activity outcomes
# Conditions: recombinant CYP, pro-luciferin dealkylation, luminescence, p450-cyp2d6; series mostly up to 57.1 µM
# % is set by controls: 0 for no effect and ±100 for the full control effect.
Structure (SMILES),AC50,"activity, negative = inhibition"
COc1ccc(Oc2ncc3ncc(=O)n(C4CC4)c3n2)cc1,inactive,
O=C(Nc1ccccc1C(=O)NCC1CCCO1)c1ccc(Cl)cc1Cl (stereo not given),inactive,
Cc1ccc2[nH]c3nc(CCCn4ccnc4-c4ccccc4)nnc3c2c1,,-15.6% [at 11.4 µM]
Cc1cccn2c(=O)c(C=NCc3ccco3)c(Nc3ccc(SC(F)F)cc3)nc12,inactive,
O=C(c1csnn1)N1CCC2(CC1)CN(Cc1cc(C(F)(F)F)cc(C(F)(F)F)c1)C2,12.6 µM (active),
O=C(c1cc(C(F)(F)F)cc(C(F)(F)F)c1)N1CCC2(CC1)CCN(c1ccccn1)CC2,inactive,
Cc1cnc(CNc2ccnc(-c3ccc(N(C)C)cc3)n2)cn1,inactive,
CC1(C)CC(=O)c2cnc(N)nc2C1,inactive,
O=c1c(-c2ccc(F)cc2)nc2cnc(N3CCNCC3)nc2n1-c1ccccc1,inactive,
COc1cccc(C2=NOC(C(=O)Nc3cccnc3)C2)c1 (stereo not given),11.2 µM (active),
COc1ccc(OC)c(C2CC(=O)C3=C(C2)NC(=O)CC3c2ccc(O)c(OC)c2)c1 (stereo not given),inactive,
NC(N)=N/N=C\c1ccc(O)c(C(=O)O)c1,,13.4% [at 11.4 µM]
Cc1ccc(S(=O)(=O)N[C@H]2COC(=O)[C@H](C)COC(=O)[C@H](C)NC(=O)C/C=C\[C@H]2C)cc1,,12.2% [at 11.4 µM]
CCCCCC1=C2CNC(Cc3ccccc3)(C(=O)OC)C=C2C(C)C1=O (stereo not given),12.6 µM (active),
CCOC(=O)CN1N=C(/C=C/c2ccc(C)cc2)CCC1=O,inactive,
COc1ccc(-c2ccc(=N)n(CCCC(=O)O)n2)cc1,3.98 µM (active),
CC(N)=NCCCC[C@H](N)C(=O)O,inactive,
O=C1NC(=O)C(c2ccccc2)(c2ccccc2)N1,inactive,
CCOc1c2ccc(C(=O)NCCCCc3ccccc3)cc2nn1CC,0.794 µM (active),
CSC(N)=NCCC[C@@H](N)C(=O)O,inactive,
CCN(CC(=O)O)CC(=O)O,,9.63% [at 11.4 µM]
NC(=O)c1ccc([N+](=O)[O-])cc1SCc1ccccc1,inactive,

Structure (SMILES),AC50,"activity, negative = inhibition"
NCCC(=O)O,inactive,
O=C(c1ccco1)N1CCC2(CCCN(C(c3ccccc3)c3ccccc3)C2)CC1,10 µM (active),
Cc1sc(=NC(=O)c2ccco2)n(C)c1-c1ccccc1,inactive,
Cc1ccc(S(=O)(=O)N[C@H]2COC(=O)C/C=C\[C@@H](C)COC(=O)C/C=C\[C@@H]2C)cc1,,15.5% [at 11.4 µM] and -2.8% [at 11.4 µM]
CC(=O)NC(C)C(c1cccs1)N1CCN(c2ccccc2)CC1 (stereo not given),inactive,
Cc1ccc(OC(=O)c2oc3ccc(F)cc3c2C)c(C)c1,inactive,
Cc1ccc(CN2CC34C=CC(O3)C(C(=O)NCc3ccc5c(c3)OCO5)C4C2=O)cc1 (stereo not given),14.1 µM (active),
C/C(=C\C1CCCCC1)C(NC(=O)c1ccc(C(F)(F)F)cc1)c1ccc(-c2ccccc2)cc1 (stereo not given),inactive,
N[C@@H](CO)C(=O)O,inactive,
Cc1ccccc1OCC(=O)OC1CCN(C)CC1,inactive,
COc1ccc(Cl)cc1NC(=O)C12CCC(C)(C(=O)O1)C2(C)C (stereo not given),inactive,
Cc1cc(Nc2ccccc2)nc(N)n1,11.2 µM (active),
CCN1CCc2nc(N)oc2CC1,inactive,
CN(C)/C(CN1CCN(C=O)CC1)=C1\N=C(c2ccccc2)OC1=O,inactive,
CCOC(=O)c1cnn(CCOC(=O)C(C)(C)C)c1NC(=O)C(C)(C)C,inactive,
COC(=O)N1CCC2(CCN(C(=O)Nc3cccc(F)c3)CC2)CC1,10 µM (active),
Cc1nc2ccccn2c1/C(O)=C1\C(=O)C(=O)N(CCCn2ccnc2)C1c1ccncc1 (stereo not given),inactive,
O=c1cnc2cnc(N3CCNCC3)nc2n1Cc1ccc(F)cc1,inactive,
c1cncc(-c2cccnc2)c1,inactive,
O=C(NN=C1c2ccccc2-c2ccccc21)c1ccccn1,inactive,
COc1ccc(C(=O)N2CCC[C@@]3(CCN(c4cccc(-c5ccccc5)c4)C3)C2)cc1,inactive,
CCN(CC)S(=O)(=O)c1cccc2c(N(C)C)cccc12,inactive,

Structure (SMILES),AC50,"activity, negative = inhibition"
O=C1CCCc2ccccc2N1Cc1ccccc1Cl,inactive,
O=C(Nc1cccc(F)c1)N1CCC2(CC1)CCN(C(=O)c1ccco1)CC2,inactive,
N=C(N)SCC(=O)O,,-6.02% [at 11.4 µM]
NCCCCCC(=O)O,inactive,
C=CCSc1nnc(NC(=O)COc2ccc3ccccc3c2)s1,inactive,
Cc1cccc2c1OCC/C2=N\NC(=O)COc1ccccc1Cl,inactive,
NC(=O)c1ccc(-c2ncc(-c3ccccc3)o2)cc1,inactive,
COc1cc2c3cc1Oc1cc(ccc1O)C[C@@H]1c4c(cc(OC)c(O)c4Oc4ccc(cc4)C[C@H]3[N+](C)(C)CC2)CC[N+]1(C)C,,8.34% [at 11.4 µM]
COc1ccc(-n2c(CNc3ccc(C)cc3)nnc2SCC(=O)Nc2nc(-c3ccccc3)cs2)cc1,inactive,
CNc1nc(-c2cccc(NS(C)(=O)=O)c2)nc2ccccc12,inactive,
COc1cc(C2C(C#N)=C(N)N(Nc3ccccc3)C3=C2C(=O)CC(C)(C)C3)ccc1OCc1cccc(F)c1 (stereo not given),inactive,
c1ccc2c(c1)oc1c(NCCCn3ccnc3)ncnc12,1.26 µM (active),
CCN(CC)C(=O)C1CC(=O)N(c2ccc(OC)cc2)C1c1ccc(OC)cc1 (stereo not given),inactive,
O=C(c1cccc(F)c1)N1CCC[C@@]2(CCN(c3ccncc3)C2)C1,inactive,
CC1=C(C#N)C(NC(=O)C2CCCCC2)(C(F)(F)F)C(=O)N1 (stereo not given),inactive,
CCC(C)[C@H](NC(=O)Nc1ccc(Oc2ccccc2)cc1)C(=O)O (stereo not given in full),inactive,
Cc1ccccc1N1C(=O)c2cc(S(N)(=O)=O)c(Cl)cc2N[C@H]1C,inactive,
COc1cccc(C2=NOC(C(=O)NCc3ccccn3)C2)c1 (stereo not given),inactive,
CN(C)Cc1ccccc1-c1nccc(N(C)C)n1,1 µM (active),
COc1ccccc1Cn1nnc2c(=O)[nH]c(C3CCN(C(=O)c4ccc(C)cc4)CC3)nc21,inactive,
N#Cc1cccc(-c2cc(NCc3cccnc3)ncn2)c1,inactive,
